# The other results are listed elsewhere or left out. Records with an inconclusive call do not appear. Active and inactive are the calls of the source.
# Legend:
# [1] = target: Solute carrier family 12 member 5 (Homo sapiens) (UniProt Q9H2X9); assay: KCC2 modulators in sodium-free buffer, confirmation, cell-based, HEK293 KCC2, thallium flux, secondary assay (AID 1713); details: FluoZin2 fluorescence, at 10 µM, stronger effect = higher value
# PubChem AID 1714 = details: HEK293-KCC2 + bumetanide/ouabain, thallium flux FluoZin2; at 10 µM; stronger effect = higher value
# [2] = target: Solute carrier family 12 member 5 (Homo sapiens) (UniProt Q9H2X9); assay: KCC2 modulators without ouabain present, confirmation, cell-based, HEK293 KCC2, thallium flux, FluoZin2, secondary assay 2 (AID 1715;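 active = thallium flux slope more than 3 SD above or below the plate's solvent-only control mean, mostly below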;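 note: raw slope with 0.1% DMSO as baseline and bumetanide as block control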); details: HEK293-KCC2, thallium flux FluoZin2 fluorescence; at 10 µM; actives lie on both sides; F/F0 rise rate, 10–20 s post-thallium
# [3] = target: Solute carrier family 12 member 5 (Homo sapiens) (UniProt Q9H2X9); assay: KCC2 inhibitors and activators, ouabain retest, confirmation, HEK-KCC2 cells (AID 1717;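 active = thallium flux slope beyond 3 SD from same-plate DMSO control mean in most replicates, usually higher, sometimes lower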;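 note: slope of initial-normalized fluorescence between seconds 10 and 20 after thallium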); details: HEK293-KCC2, thallium flux FluoZin2 fluorescence, at 10 µM, bidirectional: low = inhibitor, high = activator
# [4] = native HEK Tl+ uptake effects, second counter-screen – HEK cells, counterscreen 2, counter-screen for KCC2 modulator project, confirmation (AID 1718;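 active = thallium flux slope above the same plate's solvent-control mean plus 3 SD in both duplicate wells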;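 note: run without ouabain in cells lacking the KCC2 cotransporter; slope of fluorescence scaled to its starting value between 10 and 20 s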); details: HEK293 parental, thallium flux FluoZin-2 fluorescence slope; at 10 µM
# [5] = thallium flux modulation in parental HEK cells, confirmation, counter-screen for KCC2 modulator project, cell-based, counterscreen 1 (AID 1716;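 active = thallium flux rate significantly above the same plate's solvent-only control wells, beyond their mean plus 3 SD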); details: HEK293 parental cells, thallium flux FluoZin2, ouabain; at 10 µM; baseline-ratio fluorescence slope, 10–20 s after thallium
# [6] = inhibitors of TNFa-induced NFkB p65 translocation, primary screen, imaging, HUVEC, MLSMR starter and 10KST1 sets (AID 438;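 active = inhibition above 20% together with a positive visual image hit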;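 note: compound added about 3h40 before a 20 min TNFalpha stimulation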;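 for inhibition: signal is the nuclear over cytoplasmic p65 intensity ratio per well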); details: HUVEC TNFa-induced p65 nuclear translocation; cell count: measured here: nuclei count (cytotoxicity indicator), at 2.08 µM; inhibition: at 2 µM, stronger effect = higher value, 0% TNFa-plus-vehicle, 100% no-TNFa wells
# [7] = inhibitors of mutant huntingtin aggregation, primary screen, imaging, exon1htt(103Q)mCFP cells, high-content imaging (AID 483;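 active = visual image review flags a hit and inhibition of aggregation exceeds 20%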;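 note: compound exposure lasted 3 days before fixation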;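 for nuclei count: percent of the per-plate median nuclei count of sample wells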); details: exon1htt(103Q)mCFP cell line, aggregate imaging, at 2 µM; inhibition of aggregation: stronger effect = higher value; nuclei count: measured here: cell count, toxicity
# [8] = inhibitors of E-selectin induction by TNFa, primary screen, imaging, HUVEC, immunofluorescence, MLSMR starter and 10KST1 sets (AID 487;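 active = visually confirmed hit in the image check and inhibition above 20%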;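 for inhibition: signal is fraction of cell area covered by stained E-selectin grains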;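 for nuclei count: 100% = median nuclei count of all wells on the same plate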); details: HUVEC TNFalpha-induced E-selectin immunofluorescence imaging, at 2 µM; inhibition: stronger effect = higher value; nuclei count: measured here: cell number, toxicity
# [9] = target: Voltage-gated potassium channel subunit beta-2 (Rattus norvegicus) (UniProt P62483); assay: KvBeta enzyme negative modulators, primary screen, biochemical, NADPH fluorescence (AID 622;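 active = fluorescence slope higher than the sample average by over 3 SD, cut at about -0.22 in these data, passing the limit was not always enough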;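 note: slope of raw intensity against log time taken from 70 to 1610 s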); details: recombinant KvBeta, 4-cyanobenzaldehyde reduction, at 10 µM, stronger effect = higher value
# Sequence of Voltage-gated potassium channel subunit beta-2 (Rattus norvegicus) (P62483 whole entry, looked up): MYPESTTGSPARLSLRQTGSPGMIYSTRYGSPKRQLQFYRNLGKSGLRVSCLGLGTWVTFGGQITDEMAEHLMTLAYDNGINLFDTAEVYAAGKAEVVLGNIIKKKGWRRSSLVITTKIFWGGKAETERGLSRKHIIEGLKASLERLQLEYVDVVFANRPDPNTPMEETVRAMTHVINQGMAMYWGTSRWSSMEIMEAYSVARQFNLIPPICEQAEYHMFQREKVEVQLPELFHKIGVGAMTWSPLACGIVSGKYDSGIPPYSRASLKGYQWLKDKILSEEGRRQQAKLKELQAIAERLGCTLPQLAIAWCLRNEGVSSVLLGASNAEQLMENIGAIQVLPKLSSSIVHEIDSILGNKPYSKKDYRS
# [10] = target: Voltage-gated potassium channel subunit beta-2 (Rattus norvegicus) (UniProt P62483); assay: KvBeta positive modulators, primary screen, biochemical, NADPH fluorescence (AID 623;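 active = NADPH fluorescence slope more negative than the mean of all samples by about 3 SD, 99.7% confidence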;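 note: fluorescence intensity change per second fitted from 20 to 320 s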); details: Recombinant KvBeta, NADPH fluorescence decrease slope, 10 min; at 10 µM; stronger effect = lower value
# [11] = target: Alpha-2C adrenergic receptor (Homo sapiens) (UniProt P18825); assay: modulators of alpha2C/GIRK thallium flux, primary screen, cell-based, HEK293 alpha2C/GIRK1/2 (AID 624;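 active = fluorescence slope after compound addition differing from the mean of all screened samples at 99.7% confidence, in either direction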;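 note: slope of fluorescence ratio to pre-addition baseline per second over 15 to 24 s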); details: thallium flux BTC fluorescence, at 10 µM, actives lie on both sides
# Sequence of Alpha-2C adrenergic receptor (Homo sapiens) (P18825 whole entry, looked up): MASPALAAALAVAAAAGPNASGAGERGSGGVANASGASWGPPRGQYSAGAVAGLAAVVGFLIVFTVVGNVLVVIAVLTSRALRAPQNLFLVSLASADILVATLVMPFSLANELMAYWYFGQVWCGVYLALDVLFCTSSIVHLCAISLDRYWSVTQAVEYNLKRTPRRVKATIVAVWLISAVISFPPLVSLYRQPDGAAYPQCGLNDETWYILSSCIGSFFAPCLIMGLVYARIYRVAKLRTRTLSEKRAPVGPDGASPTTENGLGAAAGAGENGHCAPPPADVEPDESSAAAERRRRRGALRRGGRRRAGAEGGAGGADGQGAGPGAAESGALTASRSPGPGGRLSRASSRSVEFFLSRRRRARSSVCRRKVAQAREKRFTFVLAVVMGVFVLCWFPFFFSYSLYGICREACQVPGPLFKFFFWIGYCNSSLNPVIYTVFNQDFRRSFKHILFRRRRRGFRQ
# [12] = inhibitors of larval lipid processing in zebrafish, primary screen, whole organism, PED6 fluorescence, gall bladder and intestine (AID 686;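 active = a full or partial loss of lipid-probe fluorescence in the fish gall bladder, intestine or both, judged by eye; inactive = no fluorescence loss, or compound toxic to the fish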;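 note: larvae 5 to 7 days old with five fish per well; signal comes from phospholipase A2 cleavage of quenched PED6 carried via bile; overnight exposure to compound and PED6 before scoring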); details: Zebrafish larvae PED6 lipid processing, fluorescence scoring; screened at 20 µM (by protocol)
# [13] = inhibitors of Sendai virus-induced IRF3 signaling, primary screen, TLR/RLR signaling modifier project, cell-based, Sendai virus stimulus, luciferase, 10K MLSCN set (AID 602276;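 active = inhibition at or above 50% at 10 µM; inactive = inhibition below 50%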;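 note: firefly luciferase from ISG56 promoter only with Renilla not read in this screen; 0% = Sendai virus plus DMSO and 100% = medium plus DMSO without virus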); details: HEK293 RL24 IRF3 luciferase reporter, at 10 µM, stronger effect = higher value
# [14] = inhibitors of poly I:C-induced TLR3 signaling, primary screen, cell-based, poly I:C stimulus, luciferase, 10K MLSCN set (AID 602277;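 active = inhibition of the reporter signal at or above 50%; inactive = inhibition below 50%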); details: HEK293-TLR3 RL24 IRF3 luciferase reporter, at 10 µM, stronger effect = higher value
# [15] = DUSP6 inhibitors restoring Erk phosphorylation by chemical complementation, primary imaging in DUSP6-transfected HeLa (AID 609;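 active = compounds giving at least 50% inhibition in the cell-based MKP-3 phosphatase rescue imaging test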;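 for inhibition: phospho-Erk level distribution per well compared with pooled transfected vehicle control wells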); details: HeLa MKP-3 transfected, phospho-Erk imaging KS statistic, at 10 µM, cells stimulated with TPA for 15 min
# [16] = target: Dual specificity protein phosphatase 6 (Homo sapiens) (UniProt Q16828); assay: as above; details: HeLa MKP-3 transfected, phospho-Erk imaging KS statistic; at 10 µM; stronger effect = higher value; cells stimulated with TPA for 15 min
# Sequence of Dual specificity protein phosphatase 6 (Homo sapiens) (Q16828 whole entry, looked up): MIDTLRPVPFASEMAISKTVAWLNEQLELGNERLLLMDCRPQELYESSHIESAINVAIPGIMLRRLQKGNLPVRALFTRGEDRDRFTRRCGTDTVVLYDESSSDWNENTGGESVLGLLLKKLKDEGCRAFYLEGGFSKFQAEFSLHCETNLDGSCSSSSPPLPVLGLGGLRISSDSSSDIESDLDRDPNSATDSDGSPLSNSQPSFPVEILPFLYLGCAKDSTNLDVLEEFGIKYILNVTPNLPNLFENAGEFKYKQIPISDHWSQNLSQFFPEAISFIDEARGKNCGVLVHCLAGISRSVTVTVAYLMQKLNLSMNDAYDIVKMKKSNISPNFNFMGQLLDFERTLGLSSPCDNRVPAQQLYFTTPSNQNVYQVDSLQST
# [17] = inhibitors of Chlamydomonas gravitaxis, primary screen, whole organism, Chlamydomonas reinhardtii, WT vs cilia-less mutant, absorbance, 96-well (AID 463189;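 active = inhibition at or above 50% relative to wild type and mutant plate controls; inactive = inhibition below 50%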;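 note: 0% = wild type cc124 cells in DMSO and 100% = ciliumless bld1 mutant cells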); details: OD600 absorbance, 2 days, at 10 µM, stronger effect = higher value
# [18] = target: Muscarinic acetylcholine receptor M4 (Homo sapiens) (UniProt P08173); assay: compounds altering M4/GIRK thallium flux, either direction, primary screen, M4 allosteric agonist project, cell-based, HEK293 M4/GIRK, BTC-AM (AID 625;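 active = fluorescence slope after compound addition differing from the mean of all tested samples at 99.7% confidence, mostly higher but some lower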;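 note: thallium influx through GIRK channels coupled to M4 in HEK293 cells with BTC-AM dye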); details: at 10 µM, actives lie on both sides
# Sequence of Muscarinic acetylcholine receptor M4 (Homo sapiens) (P08173 whole entry, looked up): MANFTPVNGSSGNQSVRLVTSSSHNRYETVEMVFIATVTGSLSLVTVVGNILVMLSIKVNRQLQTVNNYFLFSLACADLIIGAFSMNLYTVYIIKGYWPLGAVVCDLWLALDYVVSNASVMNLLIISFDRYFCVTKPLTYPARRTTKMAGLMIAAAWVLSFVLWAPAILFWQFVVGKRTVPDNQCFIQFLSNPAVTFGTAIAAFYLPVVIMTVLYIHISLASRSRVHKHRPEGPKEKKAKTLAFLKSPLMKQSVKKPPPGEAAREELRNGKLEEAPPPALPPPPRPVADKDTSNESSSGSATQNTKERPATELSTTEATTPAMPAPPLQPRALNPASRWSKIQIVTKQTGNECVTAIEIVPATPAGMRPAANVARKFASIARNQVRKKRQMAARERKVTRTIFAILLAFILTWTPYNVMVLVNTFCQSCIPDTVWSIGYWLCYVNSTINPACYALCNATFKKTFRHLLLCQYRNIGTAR
# [19] = measured here: cell density z-score
# [20] = measured here: nuclear c-Myc green intensity z-score
# [21] = measured here: nuclear pErk red intensity z-score, stronger effect = higher value
# Sequence of Solute carrier family 12 member 5 (Homo sapiens) (Q9H2X9 whole entry, looked up): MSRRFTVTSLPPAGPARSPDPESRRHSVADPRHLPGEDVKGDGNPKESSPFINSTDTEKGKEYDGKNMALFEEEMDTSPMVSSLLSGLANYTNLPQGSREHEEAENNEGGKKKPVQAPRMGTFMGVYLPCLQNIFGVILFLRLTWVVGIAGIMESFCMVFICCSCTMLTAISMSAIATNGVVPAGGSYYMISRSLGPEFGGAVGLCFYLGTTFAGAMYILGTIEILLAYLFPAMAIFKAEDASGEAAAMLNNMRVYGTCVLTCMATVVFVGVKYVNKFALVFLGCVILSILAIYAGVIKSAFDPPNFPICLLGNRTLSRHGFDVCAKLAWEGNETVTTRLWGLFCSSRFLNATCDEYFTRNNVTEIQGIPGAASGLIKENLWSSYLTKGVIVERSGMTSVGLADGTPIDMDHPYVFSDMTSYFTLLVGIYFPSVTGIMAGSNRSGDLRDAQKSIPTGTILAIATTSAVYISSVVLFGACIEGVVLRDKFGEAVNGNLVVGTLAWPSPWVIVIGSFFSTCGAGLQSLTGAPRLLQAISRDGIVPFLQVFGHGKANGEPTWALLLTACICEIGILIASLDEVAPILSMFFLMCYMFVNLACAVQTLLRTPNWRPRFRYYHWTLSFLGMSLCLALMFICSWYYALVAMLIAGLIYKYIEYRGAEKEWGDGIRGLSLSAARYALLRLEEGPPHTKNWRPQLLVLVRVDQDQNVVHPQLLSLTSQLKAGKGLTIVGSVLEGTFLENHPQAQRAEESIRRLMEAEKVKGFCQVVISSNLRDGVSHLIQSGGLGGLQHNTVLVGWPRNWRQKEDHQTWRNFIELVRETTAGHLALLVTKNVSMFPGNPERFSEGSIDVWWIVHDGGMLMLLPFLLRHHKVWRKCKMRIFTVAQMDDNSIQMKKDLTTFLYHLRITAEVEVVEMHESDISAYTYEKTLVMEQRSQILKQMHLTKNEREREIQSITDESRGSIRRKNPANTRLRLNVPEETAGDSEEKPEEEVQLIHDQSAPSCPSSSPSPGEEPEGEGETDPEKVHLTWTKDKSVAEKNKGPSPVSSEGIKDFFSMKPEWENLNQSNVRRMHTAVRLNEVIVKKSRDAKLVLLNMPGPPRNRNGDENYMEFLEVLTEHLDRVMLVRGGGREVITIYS
compound,measurement,setting,value
COc1ccccc1N1CCN(C(=O)CSc2ncnc3c2cnn3-c2ccc(C)c(C)c2)CC1,normalised thallium flux (F/F0 slope),[1],0.00591 (inactive)
same,normalized thallium flux,PubChem AID 1714,0.00504 (inactive)
same,normalized thallium flux,[2],0.029 (inactive)
same,"raw Tl+ flux slope (below DMSO = inhibition, above = activation)",[3],0.0176 (inactive)
same,thallium flux slope,[4],0.0103 (inactive)
O=C(Oc1c(-c2ccco2)oc2ccccc2c1=O)c1cccnc1,normalised thallium flux (F/F0 slope),[1],0.0222 (active)
same,normalized thallium flux,PubChem AID 1714,0.0675 (active)
same,normalized thallium flux,[2],0.0399 (inactive)
same,"raw Tl+ flux slope (below DMSO = inhibition, above = activation)",[3],0.0573 (active)
CCCCC(CC)CNC(=O)C(=O)C1C(=O)Nc2ccccc21 (configuration not stated),normalised thallium flux (F/F0 slope),[1],0.0112 (inactive)
same,normalized thallium flux,PubChem AID 1714,0.0356 (active)
same,normalized thallium flux,[2],0.0322 (inactive)
same,"raw Tl+ flux slope (below DMSO = inhibition, above = activation)",[3],0.0309 (active)
same,thallium flux slope,[4],0.0126 (inactive)
O=C(Nc1ccn(Cc2ccccc2)n1)c1cccc(F)c1,normalised thallium flux (F/F0 slope),[1],0.00622 (inactive)
same,normalized thallium flux,PubChem AID 1714,0.00499 (inactive)
same,thallium flux rate (normalised fluorescence),[5],0.00698 (inactive)
same,"raw Tl+ flux slope (below DMSO = inhibition, above = activation)",[3],0.017 (active)
same,thallium flux slope,[4],0.00931 (inactive)
CS(=O)(=O)N(CC(=O)N1CCN(c2ccc(F)cc2)CC1)C1CCCCC1,normalised thallium flux (F/F0 slope),[1],0.00629 (inactive)
same,normalized thallium flux,PubChem AID 1714,0.00489 (inactive)
same,thallium flux rate (normalised fluorescence),[5],0.00762 (inactive)
same,"raw Tl+ flux slope (below DMSO = inhibition, above = activation)",[3],0.0176 (active)
same,thallium flux slope,[4],0.0102 (inactive)
Cc1ccc(NCc2n[nH]c(=S)n2-c2ccccc2)cc1Cl,normalised thallium flux (F/F0 slope),[1],0.00768 (inactive)
same,normalized thallium flux,PubChem AID 1714,0.0747 (active)
same,normalized thallium flux,[2],0.0302 (inactive)
same,thallium flux rate (normalised fluorescence),[5],0.00846 (active)
same,thallium flux slope,[4],0.00946 (inactive)
COc1ccccc1-n1cnc2cc(NS(=O)(=O)c3ccccc3)ccc21,cell count,[6],720
same,inhibition,[6],-12.5% (inactive)
same,inhibition of aggregation,[7],1.2% (inactive)
same,nuclei count,[7],90.2%
same,inhibition,[8],-14.6% (inactive)
same,nuclei count,[8],108%
same,fluorescence slope,[9],-0.46 (inactive)
same,NADPH fluorescence slope,[10],-1.9e-05 (inactive)
same,slope,[11],0.00351 (inactive)
same,outcome,[12],inactive
same,normalised thallium flux (F/F0 slope),[1],0.00507 (inactive)
same,normalized thallium flux,PubChem AID 1714,0.00527 (inactive)
same,normalized thallium flux,[2],0.0252 (active)
same,thallium flux rate (normalised fluorescence),[5],0.0068 (inactive)
same,thallium flux slope,[4],0.00966 (inactive)
same,inhibition,[13],-18.8% (inactive)
same,inhibition,[14],98.4% (active)
Fc1ccc(COc2cccc(-c3n[nH]c(=S)o3)c2)cc1,normalised thallium flux (F/F0 slope),[1],0.0171 (inactive)
same,normalized thallium flux,PubChem AID 1714,0.101 (active)
same,thallium flux rate (normalised fluorescence),[5],0.0348 (active)
same,"raw Tl+ flux slope (below DMSO = inhibition, above = activation)",[3],0.042 (active)
same,thallium flux slope,[4],0.0338 (active)
O=C(Cc1csc(Nc2nc(=S)[nH]c3ccccc23)n1)NCCCN1CCN(c2cccc(Cl)c2)CC1,normalised thallium flux (F/F0 slope),[1],0.0134 (active)
same,normalized thallium flux,PubChem AID 1714,0.0417 (active)
same,normalized thallium flux,[2],0.0374 (inactive)
same,"raw Tl+ flux slope (below DMSO = inhibition, above = activation)",[3],0.0417 (active)
same,thallium flux slope,[4],0.0172 (active)
O=c1c2ccccc2[nH]c(=S)n1CCN1CCC(=C(c2ccc(F)cc2)c2ccc(F)cc2)CC1,cell count,[6],603
same,inhibition,[6],-12.2% (inactive)
same,inhibition of aggregation,[7],12% (inactive)
same,nuclei count,[7],92.5%
same,inhibition,[8],-105% (inactive)
same,nuclei count,[8],132%
same,z-score,[15]; [19],-1.63
same,z-score,[15]; [20],-0.997
same,z-score,[15]; [21],0.771
same,inhibition,[16],-4.44% (inactive)
same,fluorescence slope,[9],-0.452 (inactive)
same,NADPH fluorescence slope,[10],-0.000101 (inactive)
same,slope,[11],0.00649 (inactive)
same,outcome,[12],inactive
same,normalised thallium flux (F/F0 slope),[1],0.00677 (inactive)
same,normalized thallium flux,PubChem AID 1714,0.0111 (active)
same,normalized thallium flux,[2],0.0294 (inactive)
same,thallium flux rate (normalised fluorescence),[5],0.00955 (active)
same,inhibition,[17],-8.89% (inactive)
same,inhibition,[13],8.28% (inactive)
same,inhibition,[14],23.8% (inactive)
Cc1cccc(COc2ccc(/C(O)=C3\C(=O)C(=O)N(CCN(C)C)C3c3ccncc3)cc2)c1 (configuration not stated),cell count,[6],526
same,inhibition,[6],3.2% (inactive)
same,inhibition of aggregation,[7],-20.7% (inactive)
same,nuclei count,[7],106%
same,inhibition,[8],-20.5% (inactive)
same,nuclei count,[8],126%
same,z-score,[15]; [19],-1.17
same,z-score,[15]; [20],0.707
same,z-score,[15]; [21],-0.252
same,inhibition,[16],-1.75% (inactive)
same,fluorescence slope,[9],-0.434 (inactive)
same,NADPH fluorescence slope,[10],-0.000161 (inactive)
same,slope,[11],0.00578 (inactive)
same,inhibition,[17],-10.1% (inactive)
same,inhibition,[13],9.07% (inactive)
same,inhibition,[14],4.16% (inactive)
COc1cc(NS(=O)(=O)c2ccc(N)cc2)nc(OC)n1,cell count,[6],482
same,inhibition,[6],1.1% (inactive)
same,inhibition of aggregation,[7],-12.6% (inactive)
same,nuclei count,[7],82%
same,inhibition,[8],-59.5% (inactive)
same,nuclei count,[8],96.6%
same,z-score,[15]; [19],0.641
same,z-score,[15]; [20],0.795
same,z-score,[15]; [21],-0.759
same,inhibition,[16],5.79% (inactive)
same,fluorescence slope,[9],-0.439 (inactive)
same,NADPH fluorescence slope,[10],-7e-05 (inactive)
same,slope,[11],0.00564 (inactive)
same,inhibition,[17],20.1% (inactive)
same,inhibition,[13],24.9% (inactive)
same,inhibition,[14],51.9% (active)
Cc1cccc(N(CC(O)CN(C)C)S(=O)(=O)c2ccccc2)c1 (configuration not stated),cell count,[6],660
same,inhibition,[6],-8.8% (inactive)
same,inhibition,[8],-9.3% (inactive)
same,nuclei count,[8],177%
same,z-score,[15]; [19],0.811
same,z-score,[15]; [20],0.15
same,z-score,[15]; [21],0.694
same,inhibition,[16],1.42% (inactive)
same,fluorescence slope,[9],-0.413 (inactive)
same,NADPH fluorescence slope,[10],-6e-05 (inactive)
same,fluorescence slope,[18],0.00446 (inactive)
same,outcome,[12],inactive
same,normalised thallium flux (F/F0 slope),[1],0.00903 (inactive)
same,normalized thallium flux,[2],0.0335 (inactive)
same,thallium flux rate (normalised fluorescence),[5],0.00768 (inactive)
same,"raw Tl+ flux slope (below DMSO = inhibition, above = activation)",[3],0.0203 (inactive)
same,thallium flux slope,[4],0.0103 (inactive)
same,inhibition,[17],30.7% (inactive)

# Source: PubChem BioAssay
